The panel holds about 79,000 compounds, 15% with a hit somewhere; the sample as a whole holds those more often. A number with no mark means an inactive call. Calls of active or inactive are those of the source. Rule as the data show it: active = growth inhibition above about 70%; inactive = the rest. Where a SMILES comes first, the peptide text is derived from it. [ ]: non-standard residue; d: D form. The star is where a group is joined. ξ: configuration not given here. ξD = NC(CC(=O)O)C(=O)O; Boc = CC(C)(C)OC(=O)*; Aib = CC(C)(N)C(=O)O; OBn = c1ccc(CO*)cc1
Tests used:
[1] = NCI Yeast Anticancer Drug Screen. Data for the rad50 strain (AID 155);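 also: 0% = growth of vehicle-only cultures of the same strain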; details: S. cerevisiae rad50 strain growth inhibition; at 50.0 µM; active compounds read high
Procedure, shortened: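 A DNA repair-deficient yeast mutant serves as the test organism; compound-induced growth inhibition is calculated against vehicle-treated cells.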

[2] = NCI Yeast Anticancer Drug Screen. Data for the mec2-1 strain (AID 157); details: S. cerevisiae mec2-1 strain, at 50.0 µM, active compounds read high
Procedure, shortened: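 Compounds were applied to mec2-1 yeast cells. Their growth was then compared with that of vehicle-treated cultures to give growth inhibition.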

[3] = NCI Yeast Anticancer Drug Screen. Data for the sgs1 mgt1 strain (AID 161);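 also: 0% = growth of cultures given vehicle only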; details: S. cerevisiae sgs1 mgt1 strain, at 50.0 µM, active compounds read high
Procedure, shortened: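 Growth of a repair-deficient yeast mutant was monitored after compound treatment and expressed as inhibition relative to vehicle-treated cultures.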

[4] = NCI Yeast Anticancer Drug Screen. Data for the cln2 rad14 strain (AID 165);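 also: 0% = growth equal to vehicle treated cultures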; details: S. cerevisiae cln2 rad14 strain, at 50.0 µM, active compounds read high
Procedure, shortened: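 Strain: cln2 rad14 yeast, altered in cell cycle control and DNA damage repair. Read-out: growth inhibition vs vehicle.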

[5] = NCI Yeast Anticancer Drug Screen. Data for the bub3 strain (AID 167); details: S. cerevisiae bub3 mutant strain, at 50.0 µM, active compounds read high
Procedure, shortened: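 Inhibition values come from growth of compound-treated mutant yeast normalised to vehicle-treated controls.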

[6] = NCI Yeast Anticancer Drug Screen. Data for the mlh1 rad18 strain (AID 175); details: S. cerevisiae mlh1 rad18 strain growth inhibition; at 50.0 µM; active compounds read high
Procedure, shortened: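 A repair-deficient yeast strain is exposed to test compound, and growth is scored relative to vehicle-treated controls.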

| Structure (SMILES) | growth inhibition [1] [%] | growth inhibition [2] [%] | growth inhibition [3] [%] | growth inhibition [4] [%] | growth inhibition [5] | growth inhibition [6] [%] |
| --- | --- | --- | --- | --- | --- | --- |
| Nc1ccn(CC(=O)c2ccc(Cl)s2)c(=O)n1 | -1 | 10.8 | 6.9 | -5.1 | 2.15% | 6.3 |
| COc1cc2c(cc1OC)C(c1ccc(N=Cc3ccc(N(C)C)cc3)cc1)N(C(=S)Nc1cc(Cl)ccc1Cl)CC2 (stereo not given) | 35.5 | 5.15 | 40.7 | 21.7 | 24.1% | 26.9 |
| COc1ccc(C(O)Cc2ccccc2)cc1 (stereo not given) | -4.9 | -19.4 | 5.6 | -16.9 | -18.4% | -6.4 |
| OCC1C2C=CC(C3C=CC32)C1CO (stereo not given) | 8.4 | -9.8 | -5.7 | -89.7 | -1.6% | 4.25 |
| COc1c(NC(=O)c2cccc(C(=O)Nc3cccc([N+](=O)[O-])c3OC)c2)cccc1[N+](=O)[O-] | -30.6 | -15.8 | -19.9 | -49.1 | -0.7% | -15.5 |
| C=C(C)c1nn(-c2ccccc2)c2c1C(=O)CC(C)O2 (stereo not given) | -12.2 | -26.2 | 1.8 | 29.2 | -7.45% | 8.5 |
| CCCCOC(=O)c1ccc(OC(=O)Nc2cccc(Cl)c2)cc1 | 13.2 | 2.3 | 6.15 | 12.2 | 70.7% (active) | 30.1 |
| C1CCC(C2CCCC[N-]2)[N-]C1.C1CCC(C2CCCC[N-]2)[N-]C1.O=C(O)C(=O)O.[Ru+4] (stereo not given) | 31.8 | 9.4 | 16.2 | 11.8 | -3.25% | 7.9 |
| CC(C)c1cccc(C(C)C)c1NC(=O)/C(Cc1nc2ccc(Cl)cc2[nH]c1=O)=N\NC(=O)C[N+](C)(C)C | 17.7 | 16.2 | -12.3 | 25.7 | 26.9% | 22.7 |
| COc1cc2c(cc1OC)C1(CCBr)C3CC4C(=CCOC5CC(=O)N2C1C54)CN3C(=O)Cc1ccccc1 (stereo not given) | 27.8 | -11.9 | -3.45 | 7.4 | 4.75% | 3.7 |
| CCCC1=NC(C(F)(F)F)(C(F)(F)F)N=C(N2CCOCC2)O1 | 0.95 | 7.25 | -2.3 | 4.55 | 27.1% | 1.45 |
| CCN(CC)c1ccc(Br)cc1 | 32.9 | 4 | 4.55 | -2.5 | 14.2% | 33.9 |
| CCOc1ccccc1/C=C(/C#N)C(N)=O | 10.8 | -0.5 | -26.6 | -29.9 | -50.4% | -1.3 |
| O=c1c2ccccc2nc(-c2ccccc2)n1/N=C/c1ccccc1O | 1.15 | 38.8 | 34.6 | -5.65 | 32.9% | 27.1 |
| COc1c(C)cc(Cc2ccc3c(c2)OCO3)cc1C | -7.8 | -12.9 | 4.2 | -22 | -10.6% | -5.3 |
| COC1(C)CNCC(C)(C)NC(=O)C(C)(OC)CNCC(C)(C)NC1=O (stereo not given) | -10.9 | 2.1 | -20.7 | -17 | -32.5% | -19.6 |
| NNC(=O)CCC(=O)NC1C2CC3CC(C2)CC1C3 (stereo not given) | -23.6 | -15.4 | -18.6 | -0.85 | -10.7% | 25.2 |
| O=[N+]([O-])c1cccc(/C=C/c2cc(N(CCO)CCO)c3ccccc3n2)c1 | 48.1 | 12.8 | 11.1 | 3.5 | -6.6% | 22.2 |
| CC(C)(C)OC(=O)NC(CC(=O)OCc1ccccc1)C(=O)NC(C)(C)C(N)=O (stereo not given) (Boc-[ξD](OBn)-[Aib]-NH2) | 5.25 | 11.8 | 2 | 26.6 | 23.4% | -19.8 |
| O=C1CN(CCCN2CCOCC2)CC(=O)N2Cc3ccccc3CN12 | -25.9 | -3.8 | -9.45 | -0.45 | 2.95% | 3.7 |

| Structure (SMILES) | growth inhibition [1] [%] | growth inhibition [2] [%] | growth inhibition [3] [%] | growth inhibition [4] [%] | growth inhibition [5] | growth inhibition [6] [%] |
| --- | --- | --- | --- | --- | --- | --- |
| O=c1[nH]c2nc3ccccc3c(=O)n2/c1=C/c1cccs1 | 28.9 | 2.2 | 4.4 | 20.6 | 14.3% | -15.8 |
| CC(C)CC1=[N+]=C(NC#N)N=C(CCC(=O)Nc2ccccc2[N+](=O)[O-])C1 | -10.1 | -5.5 | -5.55 | 20.9 | 0.65% | 1.7 |
| CCCCCCCCCCCCCCCCNc1nc(=S)cc(C)[nH]1 | -10.2 | -27.6 | -5.05 | -14.6 | -25% | -10.9 |
| COC(=O)/C(C#N)=C/NC(=S)Nc1ccccc1 | -48.1 | -0.85 | -44.5 | 11.2 | -26.3% | -33.2 |
| C=C1C(=O)O[C@H]2[C@H]1CC(=O)/C(C)=C/CC[C@@]1(C)O[C@@H]21 | 32.7 | 21.4 | 32.8 | 21.4 | 25.6% | 7 |
| CCN(CC)CCNc1ccc2ncn3c4c(OC)ccc(OC)c4c(=O)c1c23 | -21.1 | -22.2 | 0.9 | 22.6 | -47% | 62.1 |
| COC(=O)c1c2c(cc3c1CC1(Cc4ccccc4C1=O)C3)CCC2 (stereo not given) | -23.2 | 5.2 | 14.2 | -17.1 | 9.4% | -39.9 |
| CN(C)S(=O)(=O)C1(c2ccccc2)CCCC1 | 15.1 | 9.85 | 6.2 | -1.5 | -7% | 1.9 |
| CN(/N=C\c1ccc([N+](=O)[O-])cc1)C(=O)c1ccccc1 | -6.85 | -4.15 | 14.6 | -33.6 | 19.4% | -7.35 |
| CC1(CCOCc2ccccc2)NC(=O)NC1=O (stereo not given) | -32.2 | -8.4 | -44.4 | -33 | -13.2% | -19.9 |
| CCOC(=O)Cc1cc(Cl)c2ccc(Cl)cc2n1 | 32.1 | -2 | 23.2 | 11.6 | 36.4% | 40.4 |
| O=C(O)C(Cc1ccccc1)C(=O)O.[NH2-].[NH2-].[Pt+2] | -11.7 | -0.95 | 10.9 | 13.1 | 1.25% | 24.2 |
| Cc1ccccc1-c1c(N)nc(N)nc1C(=O)Nc1nccs1 | -26.6 | -36.2 | -39.6 | -3.85 | -28.1% | -7.9 |
| O=C1[C@@H](c2ccc(Cl)cc2)[C@H]2CC=C[C@H]2N1O | 8.65 | -21.4 | -13.8 | 15.4 | -13.4% | -2.25 |
| CC1=NOC(=O)/C1=C/c1ccccc1C | 51.2 | 2.55 | 27.9 | 8.15 | 17.4% | 36.9 |
| COc1ccc2c(c1OC)C1CCCCC1SCC2=O (stereo not given) | 14.4 | 6.85 | 0.7 | 5.75 | 12.5% | -16.4 |
| OCC1CCNCC1 | 22.1 | 12.1 | 0.1 | -1.15 | -3.2% | 32.2 |
| COc1ccc(NC=O)c(C(O)CCNC(C)=O)c1 (stereo not given) | -15.4 | -10.1 | -19.6 | 0.45 | -39.1% | -34.5 |
| Cc1ccc(S(=O)(=O)NN=C2CCCCCCCCCCC2)cc1 | -8.35 | -21.4 | -7.75 | 7.45 | 9.05% | -1.8 |
| CCCCCCCCCCCCCC/C(C(=O)OC)=C(/O)C(=O)OCC | -40.4 | -30.4 | -27.6 | -17.2 | -57.8% | -19.9 |
